Among the data in the OligoGym collection are sensor-assay potency score (higher = more potent) values, retold here.
Also: reference of the scale not given here.

The target of one assay is PGLYRP2. Briefly: pooled miR-30 sensor sort-seq; sequence = guide strand. The settings on record: shRNA.
In the case of TTCTCGTACGTCATGTCGGGCC, the sensor-assay potency score (higher = more potent) was -0.387.

Turning to TTTTGTAGCATCTGGAGTGTTG, the sensor-assay potency score (higher = more potent) was -0.0388. The same measure, in the same setting: the same measure for TAGCAATCCGAGTAGGATCCAG: -0.509; for TTAACAGAGATGCCTTGGGGTC: -1.41; for TTCTGCCGTCGGAAGTTGCTGC: -0.417. On the same count and under the same terms, to TCGTACACGTAGCCGTCCGAGC belongs -1.66; to TTGGCTCATGCACTGAAGCTGG, -0.819. Same read-out and setting: the same measure for TAGTCTCCAAGGATGACCCCAT: -0.15; for TTGGACATCTGGACAGCCTTTT: -0.831.

In the case of TCTGGGTCTGGGAACCTCGGAG, the sensor-assay potency score (higher = more potent) is -0.74.

A further assay has as its target PGR. The description is as above. The settings on record: shRNA.
For TTGACTTCGTAGCCCTTCCAAA, the sensor-assay potency score (higher = more potent) is -1.29. Same read-out and setting: the same measure for TTGATTAAGACTTGTCAGCAAA: -0.954; for TTGAAGCTTGACAAACTCCTGT: 0.608. On to TTCTTGGCTAACTTGAAGCTTG, for which the sensor-assay potency score (higher = more potent) is -0.748. Same read-out and setting: the same measure for TTGTGTTGTCATGTCCTGCATA: -0.728; for TGTAAGTTGATAGAAACGCTGT: 0.269. Still for that read-out and setting: the same measure for TAGTTGATTAAGACTTGTCAGC: -0.703; for TAAGTTGATAGAAACGCTGTGA: 0.39; for TTGTTTGACAAGATCATGCAAG: -0.044. On the same count and under the same terms, the same measure for TAACTTCAGACATCATTTCTGG: -0.00174; for TCAACTGTATGTCTTGACCTGG: -0.016. As to TTCGTCTTCCAGCAGCTGCCGA, the sensor-assay potency score (higher = more potent) is -0.877.

A further assay has as its target PHACTR4. The assay is described as above. Conditions: shRNA.
Consider TTCATGAACCTCCATCTCGGAG, for which the sensor-assay potency score (higher = more potent) is -1.12. On the same count and under the same terms, to TTGACTGAGCTTTCTAGTGAGC belongs -0.776. The same measure, in the same setting: to TCTTGAAGTACAATACACCAGG belongs -0.827; to TTCCTTTTTCTGATCTTCCTGC, 0.429. The same measure, in the same setting: to TTCATCTTCTTCATCTCGGTAC belongs 0.467; to TTTCGCATAGATATTTTCCGTT, -0.285. Sequence TTAGGTTGCAATATATTGCGTT yielded a sensor-assay potency score (higher = more potent) of 0.996. As for TTAAACCTCAGAATCTTCCTGG, the sensor-assay potency score (higher = more potent) is 0.724.

With TTCTTTAACATGGCATCGCTTG, the sensor-assay potency score (higher = more potent) was -0.642. The same measure, in the same setting: the same measure for TTTGATAACAATGTACCACTGT: 0.882; for TTCCAGTTGAGCCTAGTCGTTT: -1.14. The same measure, in the same setting: to TTGATAACAATGTACCACTGTT belongs -0.00481.

A further assay deals with PHF15. Described as above. The settings on record: shRNA.
TTGAACTTGACCTCATCGTTGT had a sensor-assay potency score (higher = more potent) of 0.744. The same measure, in the same setting: to TCTAACCCTCTCTAGGTCCTGC belongs 0.0914; to TGTCGCATGACTGTCAGTGGTG, -0.605; to ATCTCGTCCAAGTCATAGCGGC, -1.39. For the sequence TACATCTGAGTCGCTCATCTCC, the sensor-assay potency score (higher = more potent) is -0.519.
